# Results reported in PubChem BioAssay AID1117361 (Southern Research Institute, 2015).
# About 900 (25%) of roughly 3,600 compounds were called active. A selection follows. Potency and affinity values are given separately. A number with no mark means an inactive call. The rule behind the calls is not given here.
# Biological target: Protein Tat (Human immunodeficiency virus type 1 group M subtype B (isolate HXB2)) (UniProt P04608)
# Assay: HIV-1 Tat–TAR interaction blockers – biochemical, fluorescence polarization, FAM-labeled TAR RNA, counter-screen for Vif-APOBEC3G degradation inhibitor project, dose response (AID 1117361)
# Conditions: Tat-TAR RNA binding; series mostly up to 100 µM; inhibition: at the top concentration
SMILES,inhibition,outcome
OCCN1CCN(CC(O)COc2ccc3ccccc3c2)CC1 (stereo unspecified),6.76%,–
CCOc1ccc(N(CC(=O)N2CCC(Cc3ccccc3)CC2)S(C)(=O)=O)cc1,–,inactive
C#CC[N+]1(CC#Cc2ccccc2)CCCC1,–,inactive
CC1(C(=O)O)Cc2ccccc2C(=O)O1 (stereo unspecified),8.19%,–
CC12CCC(C(=O)Nc3cc(F)ccc3F)(CC1=O)C2(C)C (stereo unspecified),–,inactive
O=C(c1ccc(S(=O)(=O)N2CCOCC2)cc1)N1CCN(c2cccc(Cl)c2)CC1,2.73%,–
CC1(C)CC(=O)C(N=Nc2ccc(Br)cc2)=C(O)C1,9.9%,–
CN(C)CCCN(CCCN(C)C)C(=S)Nc1ccc(S(=O)(=O)N2CCOCC2)cc1,1.65%,–
COCc1nnc(NC(=O)c2ccc(S(=O)(=O)N(C)C3CCCCC3)cc2)o1,4.09%,–
O=C(c1ccccc1S(=O)(=O)NCc1ccccc1)N1CCCC1,3.38%,–
C=CCn1c(Sc2nc(C)cs2)nc2c1c(=O)[nH]c(=O)n2C,3.38%,–
O=C(NCc1cccnc1)C1c2ccccc2C(=O)N1C1CCCC1 (stereo unspecified),7.43%,–
NNc1ccc([N+](=O)[O-])c2[nH][nH]c(=O)c12,–,inactive
CCCNC(=O)c1ccccc1NC(=O)c1ccc(CSc2ccccc2)cc1,–,inactive
COc1ccc(-c2cc(C)nc(SCC(=O)c3cccc([N+](=O)[O-])c3)n2)cc1,5.01%,–
C=C1C(=O)C2=CC1CCC(=O)C1(C)CCC(OC(C)=O)C(C)(C)C1CC2O (stereo unspecified),–,inactive
CCn1c(SCC(=O)n2nc(C)cc2C)nnc1-c1ccc2c(c1)OCO2,0.68%,–
O=C(/C=C/c1cccs1)N1CCN(c2ccc(O)cc2)CC1,–,inactive
O=C(Nc1ccc(Br)cn1)C1CCN(S(=O)(=O)c2cccs2)CC1,–,inactive
Cc1ccc(Nc2nc3nonc3nc2N(C)C)cc1,4.77%,–
CCc1nc2ccc(Cc3ccc4nc(CC)[nH]c4c3)cc2[nH]1,2.34%,–
Cc1ccc(S(=O)(=O)N(CC(=O)N/N=C/c2cccc3c2OCCO3)c2ccccc2F)cc1,–,inactive
Cn1cnnc1SCC(=O)Nc1ccccc1C(=O)NC1CC1,–,inactive

SMILES,inhibition,outcome
N#Cc1ccccc1NC(=O)COC(=O)c1ccc(S(=O)(=O)N2CCCC2)cc1,8.78%,–
COCC(=O)Nc1nnc(COc2ccccc2)s1,0.68%,–
Cc1ccc(-n2c(Cc3cccn3C)nnc2SCC(=O)Nc2nnc(C)s2)cc1,9.55%,–
O=C(NC(=O)N1CCN(c2ccc([N+](=O)[O-])cn2)CC1)c1c(Cl)cccc1Cl,19.8%,–
CC1CC(C)CN(S(=O)(=O)c2ccc(NC(=O)c3ccc(=O)[nH]c3)cc2)C1 (stereo unspecified),–,inactive
COc1ccc(-n2ncc3c(NCc4ccccn4)ncnc32)cc1,2.03%,–
CC(=O)Nc1ccc(S(=O)(=O)N2CCN(Cc3ccccn3)CC2)cc1,7.43%,–
COc1ccc(S(=O)(=O)N(CCc2ccccc2)CC(=O)NC(C)C)cc1,10.8%,–
O=C(Cn1c(=O)oc2ccccc21)N1CCN(S(=O)(=O)c2ccccc2)CC1,16.5%,–
CCOC(=O)N1CCN(c2c(NCc3ccccc3Cl)c(=O)c2=O)CC1,–,inactive
CC(C)(C)OC(=O)N1CCN(c2ccc([N+](=O)[O-])cc2)CC1,–,inactive
CC(C)(C)C(=O)O/N=C(\N)c1c(Cl)cccc1Cl,–,inactive
C=CCc1ccc(OCCOCCNCCCC)c(OC)c1,1%,–
Cn1c(=O)c2c(nc(CN3CCOCC3)n2CCN2CCOCC2)n(C)c1=O,6.08%,–
O=C(CSc1nc(-c2ccccc2)cc(C(F)(F)F)n1)c1cccc([N+](=O)[O-])c1,7.5%,–
COc1ccc(CCNC(=O)CSc2nc(-c3ccco3)cc(C(F)(F)F)n2)cc1,10.2%,–
Cc1c(F)cccc1NC(=O)CCCCCC1NC(=O)NC1C (stereo unspecified),–,inactive
Cc1ccc(S(=O)(=O)C(F)(F)F)cc1NC(=O)c1cccnc1,–,inactive
COc1cc([N+](=O)[O-])ccc1NC(=O)Oc1ccc(NC(C)=O)cc1,–,inactive
O=c1cc(-c2ccc(O)c(O)c2)oc2cc(O)c(C3OC(CO)C(O)C(O)C3O)c(O)c12 (stereo unspecified),14%,–
CC1C(=O)N2CCCc3cc(NC(=O)C(=O)NCc4cccnc4)cc1c32 (stereo unspecified),–,inactive
COc1cc(C2Nc3ccccc3C(=O)N2c2ccccc2)ccc1O (stereo unspecified),4.77%,–
Clc1ccc(-c2nc3cnccn3c2Nc2ccc3c(c2)OCO3)cc1,–,inactive

SMILES,inhibition,outcome
COc1cccc(-c2cc(C(=O)Nc3c(C)n(C)n(-c4ccccc4)c3=O)no2)c1,–,inactive
CC[n+]1ccc(C)c2cc(S(=O)C(F)(F)F)ccc21 (stereo unspecified),9.46%,–
COc1ccc(CNC(=O)c2ccc(NC(=O)C3CCCO3)cc2)cc1 (stereo unspecified),3.38%,–
COc1ccc(C(=O)Nc2nncs2)cc1S(=O)(=O)N1CC(c2ccccc2)CC1=O (stereo unspecified),2.03%,–
COC(=O)C(C(=O)Nc1ccc(OC)cc1)C1CCCCCC1 (stereo unspecified),12.3%,–
COCCn1nnnc1C(c1cccs1)N1CCN(c2cc(C)ccc2C)CC1 (stereo unspecified),3.38%,–
Cc1ccc(C(=O)OC2CCS(=O)(=O)c3sccc32)cc1 (stereo unspecified),8.87%,–
COC(=O)c1ccc(NC(=O)CN2CCCC2)cc1,2.7%,–
COC(=O)Cc1ccc(NC(=S)NNC(=O)C2CC2)cc1,–,inactive
CCc1nnc(NC(=O)CSc2nnc(Cc3ccccc3)o2)s1,1.36%,–
COC(=O)c1c(NC(=O)CSc2nnc(CNc3ccc(Cl)cc3)o2)sc(C)c1C,–,inactive
CCOC(=O)C1=C(Cn2cnc3ccccc32)NC(=O)NC1c1ccc(OC)cc1 (stereo unspecified),–,inactive
Cc1ccc(C(=O)Oc2ccc(C(=O)COC(=O)c3cnccn3)cc2)cc1,–,inactive
Cc1ccccc1N1CCN(Cc2c[nH]c3ccccc23)CC1,–,inactive [at 50 µM]
CSc1ccc(/C=N/n2c(C3CCCCC3)n[nH]c2=S)cc1,–,inactive
Cc1nc(C)c(C(=O)Nc2nc3c(C)cccc3s2)o1,5.01%,–
Clc1ccc(Sc2cc(N3CCOCC3)nc(-c3ccccc3)n2)cc1,14.2%,–
O=C(NC1=NCCS1)C1CC2CCC1C2 (stereo unspecified),1.36%,–
NC(=O)COC(=O)c1ccc(Oc2ccccc2)cc1,0.68%,–
CCOc1ccc2nc(NC(=O)CCn3cccc3)sc2c1,4.73%,–
COc1ccc(OC)c(S(=O)(=O)N2CCN(C)CC2)c1,6.82%,–
CCOC(=O)N1CCN(C(=O)c2cc3c(s2)-c2ccccc2OC3)CC1,–,inactive
O=C1N(c2ccccc2)C2CS(=O)(=O)CC2N1c1ccc(Cl)c(Cl)c1 (stereo unspecified),–,inactive

SMILES,inhibition,outcome
COc1cccc(OC)c1C(=O)n1nc(C)cc1C,–,inactive
Cc1cc(S(=O)(=O)n2ccnc2)c(Cl)cc1Cl,10.7%,–
O=C(Cc1ccccn1)c1ccncc1,3.01%,–
Cc1ccc(N=Nc2ccc(O)c(/C=N\NC(=O)c3ccc(N)cc3)c2)cc1C,2.03%,–
O=C(N/N=C/c1cccnc1)c1cc(O)c(O)c(O)c1,–,inactive
CCC(Sc1nc(N)c(NC(=O)c2ccc(OC)c(OC)c2)c(=O)[nH]1)C(=O)OC (stereo unspecified),6.76%,–
S=C(Nc1ccc(Oc2ccccc2)cc1)NC1CCCCC1,2.05%,–
CCCCCCc1nc2c(=O)[nH]c3ccccc3c2o1,1.36%,–
CCOC(=O)COn1c(=O)c(-c2ccc(Cl)cc2)[n+]([O-])c2ccccc21,7.01%,–
COc1ccccc1OCC(=O)NCC1CCCN(Cc2cnn(C(C)C)c2)C1 (stereo unspecified),–,inactive
CCC(C)c1c(O)nc(SCC(=O)N2CCOCC2)[nH]c1=O (stereo unspecified),1.35%,–
CC1(C)CCC(=O)c2ccccc21,–,inactive
O=C(Oc1ccccc1)c1cccc2cccnc12,–,inactive
CC(C)Cn1c(CCC(=O)O)ccc1-c1cccs1,23.9%,–
O=C(O)CCC(=O)N(Cc1cccs1)Cc1cccs1,10.2%,–
CCc1ccc(-c2nc(SCC(=O)NC3CCS(=O)(=O)C3)n[nH]2)cc1 (stereo unspecified),–,inactive
O=C(CNC(=O)Cn1cnc2sc3c(c2c1=O)CCCC3)NCc1ccccn1,–,inactive
Cc1cc(NC(=O)c2cncc(Br)c2)no1,–,inactive
O=C1c2ccccc2C(=O)N1OCCOCCOCCBr,7.43%,–
O=C1CCC(CCC(=O)N2CCCC(C(=O)c3ccc4c5c(cccc35)CC4)C2)=NN1 (stereo unspecified),–,inactive
Cc1ccc(OCc2ccc(C(=O)NN)o2)cc1C,1.65%,–
CN(C)C(=O)c1ccc(COc2ccccc2Br)o1,6.76%,–
CCOC(=O)c1cc2c(c(CCO)n1)[C@H](CCO)N(S(=O)(=O)C(C)(C)C)C2,–,inactive

SMILES,inhibition,outcome
COc1ccc(OC)c(NC(=O)CSc2nnc(CCCO)n2-c2ccccc2)c1,8.11%,–
Cc1cccc(-n2c(N)cc(=O)nc2SCC(=O)NC2CCCCC2)c1,2.05%,–
COc1ccc(-n2c(Cc3cccn3C)nnc2SCC(=O)Nc2ccccc2)cc1,–,inactive
O=C(CSc1nnc(-c2cccnc2)n1C1CCCCC1)NC1CCCCC1,–,inactive
Cc1ccc(-n2c(SCC(=O)NCC3CCCO3)nc3c(c2=O)SCC3)cc1 (stereo unspecified),6.76%,–
O=C(Cc1cc(=O)[nH]c(=O)[nH]1)NCC1CCCO1 (stereo unspecified),4.73%,–
N#Cc1ccccc1S(=O)(=O)N1CCN(C(=O)CN2CCCC2c2cccs2)CC1 (stereo unspecified),–,inactive
COc1ccc(C(C)NC(=O)C2C(=O)NC3(C)CC2c2ccccc2O3)cc1 (stereo unspecified),–,inactive
O=C(O/N=C\c1ccc(N2CCCCC2)c([N+](=O)[O-])c1)c1c(F)cccc1F,5.41%,–
Nc1nc2n(n1)C(c1c(F)cccc1Cl)CC(c1ccc(F)cc1)N2 (stereo unspecified),–,inactive
CCOC(=O)Cn1c(=O)c2c(nc3n2CCN3Cc2ccccc2)n(C)c1=O,5.01%,–
O=C(Nc1ccccc1)c1ccc(S(=O)(=O)N(CCO)CCO)cc1,–,inactive
COc1ccccc1NC(=O)C12CC3CC(C1)CC(c1ccc(C)cc1)(C3)C2,6.14%,–
COc1ccc(N=c2scc(-c3ccc(OC)cc3)n2CCO)cc1,–,inactive
O=C(c1ccccc1Br)N1CCN(c2ccccc2)CC1,29.1%,–
COc1cc(OC)cc(C(=O)NNC(=O)c2ccccc2Br)c1,2.05%,–
CC1=CC(C)(C)n2c(O)c(N=NC(N)=S)c3c(C)c(C)cc1c32,–,inactive
COc1ccccc1Oc1coc2cc(OC(=O)N3CCOCC3)ccc2c1=O,5.41%,–
O=C(O)c1ccc(Sc2nnnn2-c2ccccc2)c([N+](=O)[O-])c1,–,inactive
